Most compounds without a hit are left out; they make up all but 1.6% or so of the library.
FAK inh: FAK kinase inhibitors, primary screen, biochemical. Focal adhesion kinase 1 (Homo sapiens), Q05397. biochemical FAK kinase activity assay. inhibition, %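 (tested at 7 µM)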. 97,000 tested, 0.84% active. AID 727, 2007; in the data active = inhibition above about 19%;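 also: 0% = DMSO and 100% = reference compound high control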
Smad3 inh: Smad3/FoxH1 peptide binding inhibitors, primary screen, biochemical, TR-FRET; inhibition, % at 25 µM; Mothers against decapentaplegic homolog 3 (Homo sapiens), P84022; TR-FRET Smad3/Dy647-FoxH1 peptide binding, europium anti-His; 88,000 tested, 0.29% active;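 active = compounds that reduce the energy-transfer binding signal between the protein and its labelled peptide by more than half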;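 also: 0% = Smad3 plus labelled peptide maximal FRET and 100% = peptide-only background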
Plk1 PBD FP: Plk1 polo box domain binding inhibitors, primary screen, biochemical, fluorescence polarization. Serine/threonine-protein kinase PLK1 (Homo sapiens), P53350. Plk1 PBD phosphopeptide binding. inhibition, %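 (tested at about 20 µM)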. 97,000 tested, 0.13% active. AID 693, 2007; in the data active = inhibition above about 34%, passing the limit was not always enough
Target sequence (P53350 whole entry, looked up, the tested form may be a part): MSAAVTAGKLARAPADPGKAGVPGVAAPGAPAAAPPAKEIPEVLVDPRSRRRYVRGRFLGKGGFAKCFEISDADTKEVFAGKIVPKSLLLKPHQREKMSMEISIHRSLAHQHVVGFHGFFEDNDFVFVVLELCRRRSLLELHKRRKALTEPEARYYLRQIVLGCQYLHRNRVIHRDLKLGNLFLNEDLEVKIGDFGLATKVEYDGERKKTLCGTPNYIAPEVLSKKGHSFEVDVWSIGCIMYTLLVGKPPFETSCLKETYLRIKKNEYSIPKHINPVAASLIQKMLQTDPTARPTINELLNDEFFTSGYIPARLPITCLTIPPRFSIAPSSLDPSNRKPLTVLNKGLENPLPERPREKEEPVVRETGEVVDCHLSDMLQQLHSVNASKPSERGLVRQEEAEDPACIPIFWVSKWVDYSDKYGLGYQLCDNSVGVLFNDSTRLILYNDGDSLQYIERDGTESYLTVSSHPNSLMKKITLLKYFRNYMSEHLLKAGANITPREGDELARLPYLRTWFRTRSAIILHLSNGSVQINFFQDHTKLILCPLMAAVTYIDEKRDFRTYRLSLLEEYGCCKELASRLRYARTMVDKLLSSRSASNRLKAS
EphB4 ephrin blk: EphB4-ephrin-B2 interaction antagonists, primary screen, biochemical, TNYL-RAW peptide probe, fluorescence polarization | inhibition, % at 7 µM | EphB4 LBD / TNYL-RAW-Alexa532 peptide | 97,000 tested, 0.15% active | Ephrin type-B receptor 4 (Homo sapiens), P54760;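 active = inhibition above the screen-wide mean inhibition plus 3 SD, cut at about 15% in these data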;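 also: 0% = DMSO wells and 100% = excess unlabeled TNYL-RAW peptide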
PLK1 inh: human PLK1 kinase inhibitors, primary screen, biochemical, TR-FRET. inhibition, % at 10 µM. recombinant PLK1 kinase, TR-FRET peptide phosphorylation. AID 619, 2007. 97,000 tested, 0.53% active. Serine/threonine-protein kinase PLK1 (Homo sapiens), P53350;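 active = inhibition of 50% or more in the single-concentration screen; inactive = inhibition below 50%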;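 also: 0% = DMSO max control and 100% = H-89 dihydrochloride min control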
* hit, by the source's call; / = no result shown; [ ] = dose if it differs, or a comment.

SMILES | FAK inh | Smad3 inh | Plk1 PBD FP | EphB4 ephrin blk | PLK1 inh
Cc1ccc(CCNC(=O)CS(=O)Cc2nc(-c3cccc(C)c3)oc2C)cc1 (stereo not drawn) | 3 | -2 | -12 | -2 | 62*
Cc1ccccc1NC(=O)NCCN1C(=O)C2C3C=CC(C3)C2C1=O (stereo not drawn) | 0 | / | -21 | 1 | -1
CC(C)c1nc(SCC(=O)Nc2ccc(N3CCOCC3)cc2)c2ccccc2n1 | 34* | 4 | 3 | -5 | -6
CCCCC[C@@H](O)[C@@H]1C(=O)O[C@@H](C)[C@@H](O)C=C/C=C\C=CC=C/C=C(/C)[C@H](O)C[C@H](O)C[C@H](O)C[C@H](O)C[C@H](O)C[C@H](O)C[C@@H]1O | / | 2 | / | / | /
Cc1cc(NS(=O)(=O)c2ccc(NC(=O)Cc3cccs3)cc2)no1 | -3 | -4 | 1 | 3 | -10
Cc1nn(C)c(C)c1CN(C)C(=O)c1cc2n(n1)C(C(F)(F)F)CC(c1cccs1)N2 (stereo not drawn) | 1 | 54*[fluorescence artefact?] | -14 | 7 | -6
CCOC(=O)C1CCCN(c2c(Nc3cccc(C)c3)c(=O)c2=O)C1 (stereo not drawn) | -1 | 3 | -5 | 0 | 61*
O=c1oc2c(O)c(O)cc3c(=O)oc4c(O)c(O)cc1c4c23 | / | 98* | / | / | /
O=C(CC1C(=O)NCCN1C(=O)Nc1ccccc1)Nc1ccc2c(c1)OCO2 (stereo not drawn) | 0 | -9 | 8 | 3 | -6
Nc1ccn([C@H]2O[C@@H](COP(=O)(O)O)[C@H](O)[C@H]2O)c(=O)n1 | / | 79* | / | / | /
Cn1c(SCC(=O)N2CCN(c3ccccc3)CC2)nnc1-c1c[nH]c2ccccc12 | 3 | 7 | 15 | -1 | 67*
O=C(NNC(=O)C1CCCCC1)C(=O)NC1CCCCC1 | 4 | / | -11 | 16* | -11
O=C(COc1ncnc2ccc(Br)cc12)Nc1ccc(N2CCOCC2)cc1 | 0 | -6 | -13 | 4 | 6
S=C(Nc1ccc2c(c1)Cc1ccccc1-2)Nc1ccc2c(c1)Cc1ccccc1-2 | / | -169 | / | / | /
CN(CC(=O)Nc1nccs1)S(=O)(=O)c1ccc(F)cc1 | -6 | 19 | 1 | -3 | 53*
CCN(CC)CCOC(=O)c1c(C)n(C)c2ccc(OC)cc12 | -1 | / | 14 | 0 | -6
O=C(O)CCC(=O)N1CCN(c2nc(-c3ccccc3Cl)c3cc(Br)ccc3n2)CC1 | -7 | 11 | 2 | 16* | -15
N=C(N)c1ccc(/C=C/c2ccc(C(=N)N)cc2)cc1 | / | -2 | / | / | /
Cc1cccc2cc3ccc4ccccc4c3cc12 | / | 5 | / | / | /
CCCCNC(=O)CS(=O)Cc1nc(-c2cccs2)oc1C (stereo not drawn) | -1 | 2 | 3 | 3 | 59*
Cc1ccc(N2C(=O)CS/C2=C(\C(Cl)=C(Cl)Cl)[N+](=O)[O-])cc1 | 0 | 52* | -15 | -1 | 1
O=C(Nc1ccccc1)O/N=C(\c1ccccc1)c1ccccn1 | -1 | / | 10 | -1 | -10
O=C1C[C@H]2C(=O)[C@@H]1[C@@H](C(=O)O)[C@H]2C(=O)O | / | -8 | / | / | /
Nc1ncnc2nc(N3CCN(CCO)CC3)[nH]c12 | / | -2 | / | / | /
CCOC(=O)/C(C#N)=C1/SC(CCO)C(=O)N1c1ccccc1 (stereo not drawn) | 23* | 5 | -13 | -4 | -6
SMILES | FAK inh | Smad3 inh | Plk1 PBD FP | EphB4 ephrin blk | PLK1 inh
CCNc1c2c3c(cccc3n(C)c1=O)C(=O)c1ccccc1-2 | 12 | 8 | -106 | 26* | -101
CC(C)c1ccc(C(C(=O)NC(C)(C)C)N(C(=O)CNC(=O)c2ccco2)c2cccnc2)cc1 (stereo not drawn) | 0 | 5 | 1 | -13 | -13
C/C(N[O-])=C(\C)[N+]([O-])=[Co].CC(=N\[O-])/C(C)=N/[O-].O[C@@H]1[CH-]CCCC1.c1ccncc1 | / | 71* | / | / | /
Cc1oc(-c2ccccc2F)nc1CS(=O)CC(=O)NCc1cccs1 (stereo not drawn) | 1 | 5 | -6 | 2 | 62*
CC(=O)c1ccc(NC2=C(N3CCOCC3)C(=O)c3ccccc3C2=O)cc1 | 11 | / | 21 | -3 | -9
O=C(CSc1nnnn1Cc1ccccc1)Nc1ccc2c(c1)OCCO2 | -2 | 1 | 2 | -2 | 0
C[C@@H](CCC(=O)O)C(=O)O | / | 8 | / | / | /
Fc1cccc(Cl)c1/C=N/N=C1c2ccccc2-c2ccccc21 | / | 59* | / | / | /
CCOC(=O)N1CCN(c2cc(NCCC(=O)O)c3c4c(onc24)-c2ccccc2C3=O)CC1 | / | -8 | / | / | /
O=C(O)C1C2C=CC3(CN(Cc4ccco4)C(=O)C13)O2 (stereo not drawn) | 0 | 1 | 2 | -3 | 58*
COc1ccc(C[C@@H]2C(=O)N[C@H](C)C(=O)N(C)[C@@H]3Cc4ccc(cc4)Oc4cc(ccc4O)C[C@@H](C(=O)N[C@@H](C)C(=O)N[C@H](C)C(=O)N2C)N(C)C3=O)cc1 | / | 11 | / | / | /
COCCn1c(SCc2ccc(C(=O)OC)o2)nnc1-c1c[nH]c2ccccc12 | -7 | -4 | 4 | -6 | 59*
c1nnc(NCNc2nncs2)s1 | / | 8 | / | / | /
C[N+](C)(C)CCN[N@+]1(C)CCCc2ccccc21 | / | 103* | / | / | /
Nc1cccc2cc(S(=O)(=O)Nc3ccc(C(=O)O)cc3)ccc12 | / | 10 | / | / | /
CCOC(=O)CSc1nnc(-c2c[nH]c3ccccc23)n1CC | 0 | -1 | -16 | 0 | 68*
CN1C(=O)S/C(=C/c2cccnc2)C1=O | -3 | / | -2 | 19* | -4
O=C(Nc1ccc(Cc2ccncc2)cc1)C1CCC(N2C(=O)C3CC=CCC3C2=O)CC1 (stereo not drawn) | 1 | 56* | 3 | 3 | -13
Cc1cc(OC(=O)c2ccc(Cl)cc2Cl)nc(C)n1 | 0 | / | 0 | -7 | -4
O=C(NCCn1ccc2ccccc21)c1ccc(S(=O)(=O)N2CCCCC2)cc1 | / | 59* | / | / | /
N=c1n(CCN2CCCCC2)c2ccccc2n1CC(O)c1ccc(Cl)c(Cl)c1 (stereo not drawn) | -1 | / | -13 | -4 | 63*
CCCc1nc(SCC(=O)Nc2ccc(N3CCOCC3)cc2)c2ccccc2n1 | 10 | -11 | 12 | -6 | -6
CCCCNc1c2c3c(cccc3n(C)c1=O)C(=O)c1ccccc1-2 | 6 | -2 | -138 | 15 | -129
COc1ccc(Cl)cc1NC(=O)C(C)Sc1n[nH]c(N)n1 (stereo not drawn) | 11 | -16 | -7 | 1 | -9
O=C(O)c1c[nH]c2c(ccc3[nH]cc(C(=O)O)c(=O)c32)c1=O | / | 93* | / | / | /
Cc1sc2nc(CN(Cc3ccccc3)C(=O)NC3CCCCC3)[nH]c(=O)c2c1C | 1 | 1 | -9 | -4 | 50*
[O-][n+]1c(CN2CCCCC2)nc2cccc3c2c1-c1ccccc1-3 | / | -10 | / | / | /
Cc1nc2ccccc2nc1N1CCC(C)CC1 | 2 | 6 | -11 | -4 | -10
Cc1cc(-c2cc(C)c(O)c(C(C)(C)C)c2)cc(C(C)(C)C)c1O | / | 63* | / | / | /

Screening data from PubChem BioAssay.
